A selection: hits, their analogues and other compounds. The true share with any hit is near 8.9%.
HPGD block – qHTS Assay for Inhibitors of HPGD (15-Hydroxyprostaglandin Dehydrogenase); 15-hydroxyprostaglandin dehydrogenase [NAD(+)] (Homo sapiens), P15428; purified HPGD, NADH fluorescence kinetic, PGE2 substrate; Potency, µM, for inactives: top-dose activity change, negative = inhibition, most hits filed as inhibitors; 150,000 compounds, 4.3% hits; AID 894, 2007; active = well fitted inhibition curve with a large enough effect, not every such curve was filed as active; inconclusive = small, poorly fitted or top-dose-only effect, or another doubt; inactive = no such curve, though single readings can be large or run the other way; note: potency is the fitted concentration of half-maximal effect
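20 nM HPGD preincubated 15 min at room temperature with compound in 50 mM Tris-HCl pH 8, 0.01% Tween 20. Started with 1 mM NAD+ and 30 uM prostaglandin E2; NADH fluorescence (360/450 nm) read 5 times over 30-s intervals, last minus first.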
IMPase inh – qHTS Assay for Identifying the Cell-Membrane Permeable IMPase Inhibitors; Inositol monophosphatase 1 (Rattus norvegicus), P97697; CHO-M1 cells, IP1 accumulation, HTRF TR-FRET ratio; inhibition (IP1 accumulation), % at 46.1 µM; 120,000 tested, under 10 active; AID 901, 2007; active = well fitted curve in the direction sought with a large enough effect in the signal ratio, not every such curve was filed as active; inconclusive = small, poorly fitted or top-dose-only effect, or a change in a side signal; inactive = no such curve, though single readings can be large or run the other way; the % refers to the signal ratio;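 note: cells stimulated with carbachol in lithium chloride buffer; plate controls were DMSO basal wells for no effect and reference inhibitor wells for full effect; higher means more IMPase inhibition seen as more IP1 and lower FRET ratio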
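Measured: the HTRF emission ratio (665/620 nm) plus the 620 nm donor channel, each fitted to the Hill equation to give AC50. Cells were CHO-M1 given compounds up to 46 uM and a 30 min carbachol stimulation at 37C.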
12-hLO inh – qHTS Assay for Inhibitors of 12-hLO (12-human lipoxygenase); Polyunsaturated fatty acid lipoxygenase ALOX12 (Homo sapiens), P18054; purified 12-hLO, xylenol orange hydroperoxide absorbance; Potency, µM (titrated, usually from 57.1 µM), inactives show at the top dose activity change, negative = inhibition, usual class: inhibitors; 150,000 compounds, 0.12% hits; AID 1452, 2008; note: potency is the fitted concentration of half-maximal effect; nearly all actives have a fitted effect of over 55% in size
Target sequence (P18054 whole entry, looked up): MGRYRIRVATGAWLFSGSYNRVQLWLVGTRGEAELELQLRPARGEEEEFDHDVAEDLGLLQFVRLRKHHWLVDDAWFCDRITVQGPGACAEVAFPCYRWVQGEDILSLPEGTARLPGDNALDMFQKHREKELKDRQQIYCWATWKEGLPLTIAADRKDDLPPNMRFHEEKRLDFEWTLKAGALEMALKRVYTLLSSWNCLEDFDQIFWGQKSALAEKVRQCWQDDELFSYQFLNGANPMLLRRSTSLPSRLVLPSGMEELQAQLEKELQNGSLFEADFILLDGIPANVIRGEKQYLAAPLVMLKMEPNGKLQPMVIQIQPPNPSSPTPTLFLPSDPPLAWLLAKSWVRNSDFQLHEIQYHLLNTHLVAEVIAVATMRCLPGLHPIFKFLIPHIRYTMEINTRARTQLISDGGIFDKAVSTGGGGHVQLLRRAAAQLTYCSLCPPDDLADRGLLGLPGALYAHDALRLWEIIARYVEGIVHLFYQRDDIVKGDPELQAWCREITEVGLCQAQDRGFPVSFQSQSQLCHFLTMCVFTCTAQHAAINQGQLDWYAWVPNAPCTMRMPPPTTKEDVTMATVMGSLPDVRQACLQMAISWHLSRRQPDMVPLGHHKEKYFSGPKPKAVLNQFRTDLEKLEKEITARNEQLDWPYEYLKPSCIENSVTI
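Purified human 12hLO (150 nM final) was preincubated with compounds for 15 min at room temperature in 25 mM Hepes pH 7.0, 0.01% Triton X-100, then reacted with 40 uM arachidonic acid for 30 min. Hydroperoxide was detected with ferrous iron/xylenol orange.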
IMPase Li cell – qHTS Assay for Identifying the Cell-Membrane Permeable IMPase Inhibitors: Potentiation with Lithium; 210,000 compounds, 0.35% hits; Potency, µM (highest dose often 59.4 µM), without a hit: at the top dose activity, negative = IMPase inhibition, actives largely listed as inhibitors; CHO-M1 cells, IP1 TR-FRET (IP-One), carbachol + lithium; AID 1457, 2008;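 note: IP1 builds up when IMPase is blocked and the TR-FRET signal falls; potency is the fitted concentration of half-maximal effect; plate controls were basal vehicle for no effect and high inhibitor control for full effect; nearly all actives have a fitted effect of over 50% in size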
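Readout is a homogeneous TR-FRET IP1 immunoassay (Ex 320, Em 665 and 620), where raised cytosolic IP1 lowers signal. Cells were CHO-M1 treated 30 min at 37C with test compounds plus a little lithium; AC50 values came from Hill-equation fitting.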
ALDH1A1 inh – qHTS Assay for Inhibitors of Aldehyde Dehydrogenase 1 (ALDH1A1); 220,000 compounds, 7.3% hits; Potency, µM (highest dose often 75.3 µM), without a hit: at the top dose activity, negative = inhibition, actives largely listed as inhibitors; Purified ALDH1A1, NADH fluorescence, propionaldehyde substrate; Aldehyde dehydrogenase 1A1 (Homo sapiens), P00352; active = well fitted inhibition curve with a large enough effect, not every such curve was filed as active; inconclusive = small, poorly fitted or top-dose-only effect, or another doubt; inactive = no such curve, though single readings can be large or run the other way;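 note: potency is the fitted concentration of half-maximal effect; plate controls were no enzyme wells and a reference inhibitor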
NPSR antag – qHTS Assay for Antagonists of the Neuropeptide S Receptor: cAMP Signal Transduction | Potency, µM (highest dose often 38.3 µM), without a hit: top-dose activity change, negative = inhibition, usual class: inhibitors | CHO-NPSR cells, cAMP TR-FRET, antagonist mode | 220,000 compounds, 1% hits; note: potency is the fitted concentration of half-maximal effect; nearly all actives have a fitted effect of over 50% in size
Active calls of the source: *; u = inconclusive; x = no result given; [ ] = another dose, or the depositor's remark. Unless noted, calls come from the whole dose curve; as a rule, active = well fitted curve in the direction sought with a large enough effect; inconclusive = small, poorly fitted or top-dose-only effect, or another doubt; inactive = no such curve, though single readings can be large; an effect the other way counts as inactive or inconclusive. Unless noted, % is set by controls: 0 for no effect and ±100 for the full control effect.

SMILES	HPGD block	IMPase inh	12-hLO inh	IMPase Li cell	ALDH1A1 inh	NPSR antag
COc1ccc(-n2nc3c(c2NC(=O)c2ccc(S(=O)(=O)N4CCOCC4)cc2)CS(=O)C3)cc1 (configuration not stated)	x	x	x	3%	2.5µM*	5%
CCOc1ccccc1OCC(=O)NCc1ccco1	-20%	-6	-8%	14%[38.3 µM]	u	-7%[46.1 µM]
O=C(CSc1nnc(CSc2nc3ccccc3s2)o1)NC1CCCCC1	-9%	16	-7%	7%[38.3 µM]	0%	-7%[46.1 µM]
CCN(CC)CCc1c(C)[nH]c(C(=O)OCc2ccccc2)c1C	-3%	8	9%	19%[38.3 µM]	20µM*	0%[46.1 µM]
Cc1cc(C(=O)CSc2nc3ccccc3[nH]2)c(C)n1CC1CCCO1 (configuration not stated)	16µM*	15	4%	28%[38.3 µM]	u	1%[46.1 µM]
CCCCCC(=O)Nc1ccc(N2CCN(C(=O)c3ccccc3)CC2)cc1	-19%	5	-11%	26%[38.3 µM]	-2%	-9%[46.1 µM]
CC(=O)c1cnc2c(-c3ccc(Cl)cc3)cnn2c1C	-5%	1	1%	4%	-2%	-6%[46.1 µM]
O=C(/C=C/c1cccc(Br)c1)NCC1CCCCC1	-22%	9	-2%	28%	11µM*	-23%[46.1 µM]
COc1ccc(OC)c(NC(=O)c2cc(S(=O)(=O)NCc3ccco3)ccc2F)c1	u	8	-3%	0%[38.3 µM]	22µM*	u
COC(=O)C1=C(C)N(CCc2ccc(OC)c(OC)c2)C(=O)/C1=C\N(C)C	-7%	-4	-7%	35%[38.3 µM]	14µM*	-1%[46.1 µM]
Cc1ccc(-c2nn3c(-c4cccc(Cl)c4)nnc3s2)cc1	-12%	-9	1%	11%[38.3 µM]	11%	-6%[46.1 µM]
Cc1cc(=O)[nH]c(NN)n1	x	x	x	x	x	11%
CCC(C)c1ccc(NC(=S)Nc2ccc(OC)cc2C)cc1 (configuration not stated)	25µM*	-6	0%	-3%	0%	-29%
Cc1ccc(S(=O)(=O)/N=C(/NC(=S)Nc2ccccc2)c2ccccc2)cc1	-26%	6	-5%	20%[38.3 µM]	u	-15%[46.1 µM]
O=C1NC(=S)S/C1=C\c1ccc(SCc2ccccc2)o1	18µM*	x	-19%	3%	u	-22%
CNc1ccnc(-c2ccccc2C(F)(F)F)n1	-1%	x	-1%	1%	18%	x
O=C(O)c1cccc(-n2cccc2/C=C2/NC(=O)N(Cc3ccccc3F)C2=O)c1	x	x	x	6%	14µM*	-25%
Cc1ccc(S(=O)(=O)N2CCN(C(=O)CSc3nc4ccccc4c(=O)[nH]3)CC2)cc1	-15%	-10	-5%	u	3.2µM*	u
CC1(C)CC(=O)C(C=Nc2ccc3c(c2)OCO3)=C(O)C1	-23%	-17	-10%	18%[38.3 µM]	13µM*	-12%[46.1 µM]
C#CCn1c(S(=O)(=O)Cc2ccc(OC)cc2)nc(-c2ccccc2)c1-c1ccccc1	-8%	3	2%	11%[38.3 µM]	0%	u
O=C(NCc1ccco1)c1sc2cc(Cl)ccc2c1Cl	16µM*	u	-19%	6%	20µM*	u
Cc1ccc(NC(=O)c2cc(=O)c3ccccc3o2)cc1S(=O)(=O)N1CCOCC1	x	x	x	x	x	-5%
Cc1cc(C(F)(F)F)n(-c2nc(C(=O)NN)cs2)n1	x	x	x	-6%	2.2µM*	14%
COc1ccc(Cc2nnc(NC(=O)CSc3ccccc3)s2)cc1	-4%	u	0%	2%[38.3 µM]	8%	-12%[46.1 µM]
CCOc1ccc(/C=C2/C(=N)N3OC(C)=CC3=NC2=O)cc1OC	x	x	x	u	u	-11%

Source: PubChem BioAssay
